Data from PubChem BioAssay (NCATS).
Records with an inconclusive call do not appear. Active and inactive are the calls of the source. Calls follow the shape of the dose curve; as a rule, active = well fitted curve in the direction sought with a large enough effect; inconclusive = small, poorly fitted or top-dose-only effect, or another doubt; inactive = no such curve, though single readings can be large; an effect the other way counts as inactive or inconclusive.

Tests used:
[1] = qHTS of pediatric cancer cell lines to identify multiple opportunities for drug repurposing: Primary screen for Saos-2 cells (AID 1347097); also: nearly all actives have a fitted effect of over 40% in size
Method in brief: (§1)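 ATP-based luminescence (CellTiter-Glo) quantifies viability after a 48-hour exposure. Compounds are dosed across 8 or 11 final concentrations; DMSO and 2.3 µM bortezomib serve as controls.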

[2] = qHTS of pediatric cancer cell lines to identify multiple opportunities for drug repurposing: Primary screen for SK-N-SH cells (AID 1347098);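 also: DMSO served as neutral control and bortezomib at 2.3 µM as positive control; nearly all actives have a fitted effect of over 65% in size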
Method in brief: (§2)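 Cells (500-1,000/well) rested 5 h, then received compounds for 48 h; metabolically active cells were measured by CellTiter-Glo luminescence. Final concentrations spanned up to 46 µM (MIPE, 11-point) or 0.59 nM-46 µM (NPC, 8-point) in primary screens, 11-point in follow-ups.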

[3] = qHTS of pediatric cancer cell lines to identify multiple opportunities for drug repurposing: Primary screen for NB1643 cells (AID 1347099); also: nearly all actives have a fitted effect of over 50% in size
Method in brief: as §1

[4] = qHTS of pediatric cancer cell lines to identify multiple opportunities for drug repurposing: Primary screen for LAN-5 cells (AID 1347100)
Method in brief: (§3)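 Cells (500-1,000/well) in growth media were settled 5 h at 37 degrees C, then given compounds for 48 h. Viability was read as CellTiter-Glo luminescence. Primary runs used MIPE at 11 points (0.78 nM-46 µM) and NPC at 8 points (0.59 nM-46 µM); follow-ups used 11 points.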

[5] = qHTS of pediatric cancer cell lines to identify multiple opportunities for drug repurposing: Primary screen for BT-12 cells (AID 1347101); also: nearly all actives have a fitted effect of over 25% in size
Method in brief: as §2

[6] = qHTS of pediatric cancer cell lines to identify multiple opportunities for drug repurposing: Primary screen for Rh18 cells (AID 1347102); also: nearly all actives have a fitted effect of over 65% in size
Method in brief: as §3

[7] = qHTS of pediatric cancer cell lines to identify multiple opportunities for drug repurposing: Primary screen for OHS-50 cells (AID 1347103); also: nearly all actives have a fitted effect of over 40% in size
Method in brief: as §2

[8] = qHTS of pediatric cancer cell lines to identify multiple opportunities for drug repurposing: Primary screen for RD cells (AID 1347104); also: nearly all actives have a fitted effect of over 55% in size
Method in brief: as §1

[9] = qHTS of pediatric cancer cell lines to identify multiple opportunities for drug repurposing: Primary screen for control Hh wild type fibroblast cells (AID 1347106);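 also: series mostly up to about 46 µM; a drop in luminescence marks cytotoxicity and a rise apparent proliferation; nearly all actives have a fitted effect of over 55% in size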
Method in brief: as §3

[10] = qHTS of pediatric cancer cell lines to identify multiple opportunities for drug repurposing: Primary screen for Rh30 cells (AID 1347107); also: series mostly up to about 46 µM; nearly all actives have a fitted effect of over 75% in size
Method in brief: as §3

[11] = qHTS of pediatric cancer cell lines to identify multiple opportunities for drug repurposing: Primary screen for Rh41 cells (AID 1347108);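 also: series mostly up to about 46 µM; luminescence drop marks cytotoxic hits; nearly all actives have a fitted effect of over 70% in size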
Method in brief: as §1

[12] = qHTS of pediatric cancer cell lines to identify multiple opportunities for drug repurposing: Primary screen for MG 63 (6-TG R) cells (AID 1347105); also: nearly all actives have a fitted effect of over 50% in size
Method in brief: as §1

[13] = qHTS of pediatric cancer cell lines to identify multiple opportunities for drug repurposing: Confirmatory screen for NB1643 cells (AID 1347109); also: potency is read from the fitted curve at half-maximal effect; nearly all actives have a fitted effect of over 45% in size
Method in brief: as §3

[14] = qHTS of pediatric cancer cell lines to identify multiple opportunities for drug repurposing: Confirmatory screen for SK-N-MC cells (AID 1347111);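 also: potency is read from the fitted curve at half-maximal effect; cells exposed to compound for 48 h before the readout; nearly all actives have a fitted effect of over 70% in size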
Method in brief: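 Metabolically active cells were quantified by ATP-dependent luminescence (CellTiter-Glo, 15 min at room temperature) following 48 h treatment. Cells had been plated at 500-1,000 per well and settled for 5 h beforehand.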

[15] = qHTS of pediatric cancer cell lines to identify multiple opportunities for drug repurposing: Confirmatory screen for BT-12 cells (AID 1347112); also: potency is read from the fitted curve at half-maximal effect; nearly all actives have a fitted effect of over 55% in size
Method in brief: as §3

[16] = qHTS of pediatric cancer cell lines to identify multiple opportunities for drug repurposing: Confirmatory screen for LAN-5 cells (AID 1347113); also: potency is read from the fitted curve at half-maximal effect; nearly all actives have a fitted effect of over 65% in size
Method in brief: as §3

[17] = qHTS of pediatric cancer cell lines to identify multiple opportunities for drug repurposing: Confirmatory screen for SJ-GBM2 cells (AID 1347116); also: potency is read from the fitted curve at half-maximal effect; nearly all actives have a fitted effect of over 60% in size
Method in brief: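 Viability measured as metabolically active cells via CellTiter-Glo luminescence following 48 hours of compound exposure, 11-point dilutions in confirmatory testing. 500-1,000 cells/well plated 5 hours before dosing; controls were DMSO and 2.3 µM bortezomib.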

[18] = qHTS of pediatric cancer cell lines to identify multiple opportunities for drug repurposing: Confirmatory screen for BT-37 cells (AID 1347117); also: potency is read from the fitted curve at half-maximal effect; nearly all actives have a fitted effect of over 55% in size
Method in brief: as §3

Measured: Potency

CCOC(=O)Oc1ccc(CCNC(=O)[C@H](CCSC)NC(C)=O)cc1OC(=O)OCC
not listed: [12] | [13] | [14] | [15] | [16] | [17] | [18]
inactive: all other assays above

CN1CCCN=C1/C=C/c1cccs1
inactive: [1] | [2] | [3] | [4] | [5] | [6] | [7] | [8] | [10] | [11]

COc1cc2c(cc1OC)C(=O)CC2
not listed: [7] | [13] | [14] | [15] | [16] | [17] | [18]
inactive: all other assays above

OCCOCCN1CCN(C(c2ccccc2)c2ccc(Cl)cc2)CC1 (stereo not drawn)
inactive: [1] | [2] | [3] | [4] | [5] | [6] | [8] | [12] | [9] | [10]

O=C(CCCCCCCCC#CI)Oc1ccccc1
inactive: [1] | [2] | [3] | [4] | [5] | [6] | [8] | [9] | [10] | [11]

C=CCOc1cc(Cl)ccc1C(=O)NCCN(CC)CC
not listed: [7] | [13] | [14] | [15] | [16] | [17] | [18]
inactive: all other assays above

Cc1onc(-c2c(Cl)cccc2Cl)c1C(=O)Cl
not listed: [12] | [13] | [14] | [15] | [16] | [17] | [18]
inactive: all other assays above

CCCCC(=O)OCC(=O)[C@H]1[C@H](C)C[C@H]2[C@@H]3C[C@H](F)C4=CC(=O)C=C[C@]4(C)[C@@]3(F)[C@@H](O)C[C@@]21C
active: [13] 18.5 µM | [14] 10.4 µM | [15] 14.7 µM | [16] 23.3 µM | [17] 20.8 µM | [18] 20.8 µM
not listed: [7]
inactive: all other assays above

CC(C)NC(=O)c1ccc(C=O)cc1
not listed: [12] | [13] | [14] | [15] | [16] | [17] | [18]
inactive: all other assays above

CN1C(CSCC(F)(F)F)Nc2cc(Cl)c(S(N)(=O)=O)cc2S1(=O)=O (stereo not drawn)
not listed: [7] | [13] | [14] | [15] | [16] | [17] | [18]
inactive: all other assays above
